Source: PubChem (Johns Hopkins Ion Channel Center)
In the library only some 1.6% were active in any assay of this set; here they are far more common.
KCNQ2 block: rat KCNQ2 potassium channel inhibitors, primary screen, cell-based, CHO-K1, FluxOR thallium flux, B-score | B-score at 10 µM | actives 1.1% (n = 310,000) | 20 min; stronger effect = lower value | Potassium voltage-gated channel subfamily KQT member 2 (Rattus norvegicus), O88943;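 active means fluorescence ratio B-score at most minus 3 library SDs, with starting brightness B-score within 2 library SDs, cut at about -5.5 in these data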
Target sequence (O88943 whole entry, looked up): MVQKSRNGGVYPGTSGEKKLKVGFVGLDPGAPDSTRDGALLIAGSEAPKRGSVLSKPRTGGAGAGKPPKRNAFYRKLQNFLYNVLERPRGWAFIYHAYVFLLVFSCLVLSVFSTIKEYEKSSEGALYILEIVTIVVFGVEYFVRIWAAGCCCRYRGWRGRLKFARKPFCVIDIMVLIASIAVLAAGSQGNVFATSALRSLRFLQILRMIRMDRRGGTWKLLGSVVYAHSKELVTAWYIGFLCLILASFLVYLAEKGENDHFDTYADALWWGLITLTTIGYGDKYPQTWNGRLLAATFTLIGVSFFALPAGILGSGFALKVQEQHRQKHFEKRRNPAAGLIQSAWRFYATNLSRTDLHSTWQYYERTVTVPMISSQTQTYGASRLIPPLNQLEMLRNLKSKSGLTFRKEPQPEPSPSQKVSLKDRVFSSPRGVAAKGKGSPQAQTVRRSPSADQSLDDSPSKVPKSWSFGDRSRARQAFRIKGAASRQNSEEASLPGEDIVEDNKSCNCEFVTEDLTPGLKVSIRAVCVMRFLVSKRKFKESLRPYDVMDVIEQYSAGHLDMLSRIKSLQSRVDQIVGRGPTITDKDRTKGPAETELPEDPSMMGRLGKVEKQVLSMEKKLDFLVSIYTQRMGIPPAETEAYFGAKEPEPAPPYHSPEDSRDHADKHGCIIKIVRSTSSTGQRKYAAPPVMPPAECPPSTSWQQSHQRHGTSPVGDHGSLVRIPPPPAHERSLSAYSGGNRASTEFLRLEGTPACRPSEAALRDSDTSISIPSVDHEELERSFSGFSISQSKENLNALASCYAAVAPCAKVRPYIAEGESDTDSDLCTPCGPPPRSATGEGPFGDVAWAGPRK
KCNQ2 enhance: potentiators of rat KCNQ2 potassium channel; Potassium voltage-gated channel subfamily KQT member 2 (Rattus norvegicus), O88943; CHO-K1 KCNQ2, FluxOR thallium flux fluorescence; stronger effect = higher value; B-score at 10 µM; actives 0.54% (n = 310,000); AID 2239, 2010;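 active means fluorescence ratio B-score at least 3 SD of library B-scores, with initial fluorescence B-score within 3 of them, cut at about 5.3 in these data; same plate scores as AID 2156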;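 further: B-score of peak minus minimum over baseline fluorescence ratio after K+ and Tl+ stimulus; positive B-score means potentiation of KCNQ2 with more thallium influx and brighter signal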
* = called active by the depositor; i = inactive; / = no result given.

SMILES	KCNQ2 block	KCNQ2 enhance
COc1ccc(CC(=O)Nc2ccc3c(c2)CCC3)cc1	i	1.7
COc1cccc(CN(C)C(=O)c2cc(S(=O)(=O)N3CCN(c4ccccc4)CC3)ccc2Cl)c1	-5.6*	-5.6
CCOCCCn1c(C)nc2c(c1=O)c1nc3ccccc3nc1n2-c1ccc(C)cc1	i	/
CC1CCc2c(sc(NC(=O)c3ccco3)c2C(=O)O)C1 (centres undefined)	i	1.6
CC(=O)C1=C(O)C(=O)N(Cc2cccnc2)C1c1ccc(Cl)cc1Cl (centres undefined)	i	0.93
CC(C)Cc1ccc(CN2CCCC(NC(=O)c3nn(C)c(=O)c4ccccc34)C2)cc1 (centres undefined)	-7.8*	-7.8
Cc1[nH]c2ccc(C(=O)N3CCCC3)cc2c1C	i	0.04
O=C(NC(=S)Nc1cccc(Cl)c1N1CCCCC1)c1cccs1	i	2.2
COc1ccc(C)cc1NCc1cccc(OC)c1OC	i	/
O=C(NNc1ccc([N+](=O)[O-])cc1)C1CC1c1ccccc1 (centres undefined)	i	6.3*
Oc1ccc(-c2nc(-c3ccc(O)c(O)c3)cs2)cc1	-5.6*	-5.6
Cc1ccc(C)c(NC(=O)CS(=O)(=O)c2cccc3nsnc23)c1	i	/
O=[N+]([O-])c1ccccc1Oc1ccc(Cl)c2cccnc12	i	0.23
COc1ccc(C2CC(c3c(-c4ccccc4)c4cc(Cl)ccc4[nH]c3=O)=NN2S(C)(=O)=O)cc1 (centres undefined)	i	0.16
Cc1c(Cl)cccc1-n1c(SCC(=O)NCc2cccs2)nnc1-c1ccncc1	i	0.01
N#C/C(=C\c1ccc(F)c(Br)c1)C(=O)NC1CC1	i	/
Cc1ccc(/C=C/C(=O)c2c(C)nc3ccccn23)cc1	i	/
COc1ccc(C2c3c(oc4ccc(Cl)cc4c3=O)C(=O)N2CCN2CCOCC2)cc1 (centres undefined)	-6.6*	-6.6
O=c1oc(-c2cccc([N+](=O)[O-])c2)nc2ccccc12	i	0.76
S=C(NCc1cccc(Cl)c1)NC1CCCCC1	i	8*
Cc1ccc(SCCC(=O)NCCSCc2ccccc2C)cc1	-7.8*	-7.8
Cc1ccccc1NC(=O)CSc1nnc(Cc2ccccc2)o1	i	/
CCOc1ccc(N(CC(=O)NCc2ccc(Cl)cc2)S(=O)(=O)c2ccccc2)cc1	i	0.5
Cc1cc(N/N=C/c2ccccc2Cl)nc(NCc2ccccc2)n1	-6.4*	-6.4
O=c1c2ccccc2nc(-c2ccccc2Cl)n1O	i	/
SMILES	KCNQ2 block	KCNQ2 enhance
O=C(O)c1ccccc1NS(=O)(=O)c1cccc(C(F)(F)F)c1	i	/
Cc1cccc(-n2ncc3c2CCCC3NC(=O)C2(C(N)=O)CC2)c1C (centres undefined)	i	0.59
COc1ccc(NC(=O)/C(C#N)=C/c2cccnc2)c(OC)c1	i	/
O=C(CCNS(=O)(=O)c1cccc2nonc12)NC1CCCCC1	i	0.78
O=C(CN1C(=O)CCC1=O)c1ccc(-c2ccccc2)cc1	i	/
Cc1cc(CN(C)Cc2cn(C)nc2-c2ccc(Oc3ccccc3)cc2)on1	i	/
COc1ccc(CNc2ncc(-c3ccccc3)n2C)c2ccccc12	-5.7*	-5.7
C/C(=N\Nc1nc(C)cc(-c2ccccc2)n1)c1ccc(C)o1	-6.1*	-6.1
O=[N+]([O-])c1ccccc1COc1ccc(Cl)c2cccnc12	i	/
Cn1c(=O)cc(OCC(=O)NCCC2=CCCCC2)c2ccccc21	i	0.04
Cc1cccc(NC(=O)C2CCCN2C(=O)Oc2ccccc2)c1 (centres undefined)	i	/
O=C(NNC(=O)c1cccnc1)Nc1ccc(Cl)c(Cl)c1	i	/
C/C(=N\NC(=O)CN(c1ccccc1Br)S(C)(=O)=O)c1ccc2c(c1)OCCO2	i	/
O=C(CN(Cc1ccccc1)C(=O)c1cc2c(s1)CCC2)NCc1cccs1	i	/
Cc1ccc(CC(=O)Nc2cc([N+](=O)[O-])ccc2F)cc1	i	/
CC1CN(C(=O)CCC(=O)NCc2ccccc2Cl)c2ccccc2S1 (centres undefined)	-7.4*	-7.4
Cc1ccc(S(=O)(=O)Nc2cc(-c3nn(C)c(=O)c4ccccc34)ccc2N2CCOCC2)cc1	i	/
Cn1nnc2c[n+](CC(=O)c3ccc(Cl)cc3)cc(Br)c21	-6.1*	-6.1
O=C(NCc1ccc(F)cc1)c1cc(S(=O)(=O)N2CCOCC2)ccc1F	i	/
CCCCCCC1CC(CCc2nc(=S)[nH][nH]2)C(=O)O1 (centres undefined)	i	0.2
O=C(/C=C/c1ccccc1Cl)NC(=S)Nc1ccccc1C(=O)NC1CCCCC1	i	0.02
C=C1CCN([C@@H](Cc2ccccc2)C(=O)NCc2ccccc2)S(=O)(=O)c2ccccc21	i	/
CCn1c(CNc2nc3ccccc3n2C(C)C)nc2ccccc21	-8.3*	-8.3
CCCCCCCCCCn1c2c(c(=N)c3c1CCC3)CCC2	i	32*
CC1(C)CC(=O)C2=C(C1)OC1=C(C2)C(=O)CC(C)(C)C1	-6*	-6
SMILES	KCNQ2 block	KCNQ2 enhance
CC1CCCN(C(=O)CCNS(=O)(=O)c2ccc(Br)cc2)C1 (centres undefined)	i	/
O=C(Cn1nc(C(F)(F)F)c2c1CCCC2)N1CCOCC1	i	1.1
O=C(CSc1nc(N2CCCCC2)nc(N2CCCCC2)n1)N1CCc2ccccc21	i	14*
CCCCNC(=O)C1C2C=CC3(CN(Cc4ccccc4Cl)C(=O)C13)O2 (centres undefined)	i	0.03
O=C(COc1c(F)c(F)c(C(F)(F)F)c(F)c1F)Nc1ccc(N2CCOCC2)c(Cl)c1	i	0.01
Cc1ccc(-n2ncc(C(=O)Nc3cc(Cl)ccc3Cl)c2C2CCNCC2)cc1	i	/
O=C(CCN1CCc2ccccc2CC1)c1ccc2c(c1)OCCO2	-5.8*	-5.8
Cc1ccc(S(=O)(=O)NCCNc2ccc([N+](=O)[O-])cc2C(F)(F)F)cc1	i	/
CC(C)NC(=O)NC(=O)COC(=O)c1ccccc1O	i	1.3
O=c1c2cc(Cl)ccc2[nH]c(=S)n1Cc1cccs1	i	5.3*
COc1ccc(N(C)S(=O)(=O)c2cccc(C(=O)OC(C(=O)Nc3cc(C)cc(C)c3)c3ccccc3)c2)cc1 (centres undefined)	-5.7*	-5.7
Cn1c(SC/C=C/c2ccccc2)nnc1-c1cccs1	i	/
CCOC(=O)c1c(C)oc2ccc(O)c(CN3CCCCC3)c12	i	0.05
O=C(NCCCN1CCCC1=O)c1cc(-c2cccnc2)nc2ccc(Cl)cc12	-6.5*	-6.5
CCC(C(=O)Nc1nccs1)(C(F)(F)F)C(F)(F)F	i	0.82
O=C(O)c1ccccc1NS(=O)(=O)c1cccc(-n2sc3ccccc3c2=O)c1	i	13*
O=C(Nc1cccnc1Cl)c1cc(-c2cccc(O)c2)on1	i	/
Cn1c(CNC(=O)CCNC(=O)c2cccc(Br)c2)cc(=O)n(C)c1=O	i	0.8
COc1ccccc1C(C)NCC(=O)Nc1c(F)cccc1F (centres undefined)	i	0.99
